Several values for one entry are separate records, joined by “and”; a condition that tells them apart may be missing. Equal values may be shown once. Where a structure was tested more than once in an assay, its records may differ in their call. Activity calls are given as the source filed them. Rule for the calls: active = hit-call score of the fitted dose curve at least 0.9, where 1 is the maximum; inactive = score below 0.9.

Experiment [1] can be described thus: APR_HepG2_NuclearSize_72hr: Apredica 72-hour HepG2 Assay for Nuclear Size (AID 2282925). The following applies: high-content imaging, actives raise or lower the signal. The procedure, abridged:
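HepG2 cells were exposed to compounds at ten concentrations from 0.39 to 200 uM (duplicate, 0.5% DMSO final) for 72 hr. After fixation in 3.7% formaldehyde, nuclei were stained with Hoechst 33342 (2 ug/mL) and imaged at 20x.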

Experiment [2] in a line: ATG_CRE_CIS: Attagene CIS-FACTORIAL HepG2 Assay for human cAMP Responsive Element (CRE) binding protein 3 (AID 2282926). As to conditions: HepG2 CRE cis-reporter, Attagene multiplexed mRNA; actives raise or lower the signal. The essentials:
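Transfected HepG2 were treated for 24 hours, then RNA was extracted and reporter cDNA amplified with sequence-specific primers. Labelled fragments were separated by capillary electrophoresis, and the CRE signal was fitted bidirectionally with DMSO as baseline.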

The target in experiment [3] is CCAAT/enhancer-binding protein beta (Homo sapiens) (UniProt P17676). Nature of the experiment: ATG_C_EBP_CIS: Attagene CIS-FACTORIAL HepG2 Assay for human CCAAT/Enhancer Binding Protein (C/EBP) beta (AID 2282927). As to conditions: HepG2 Attagene cis-factorial transcription factor reporter; actives raise or lower the signal. The essentials: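 Following a 24 h incubation with test chemical, transfected HepG2 cells yielded RNA whose reporter transcripts were quantified by RT-PCR and fluorescent capillary electrophoresis, with DMSO serving as baseline for bidirectional fitting.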

Experiment [4] is described as follows: ATG_CMV_CIS: Attagene CIS-FACTORIAL HepG2 Assay for human CMV (Internal Marker) (AID 2282928).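 Note: endpoint acts as a background internal control marker rather than a target.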 As to conditions: HepG2 CMV promoter reporter, transcription factor profiling; actives raise or lower the signal. The procedure, abridged: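 Cell system: HepG2, transiently transfected multiple reporter units under cis promoters. Exposure: 24 h. Detection: RT-PCR, FAM labeling, HpaI digestion, capillary electrophoresis. Analysis: bidirectional, DMSO baseline.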

Experiment [5] is described as follows: ATG_DR4_LXR_CIS: Attagene CIS-FACTORIAL HepG2 Assay for human Liver X Receptor (LXR), DR4 submotif (AID 2282929). The following applies: HepG2 Attagene DR4 cis-reporter, mRNA transcription; actives raise or lower the signal. The procedure, abridged: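 HepG2, transient MRTU transfection, cis-element (DR4) promoter; 24 h compound exposure; total RNA → oligo(dT) RT → PCR → 6-FAM primer extension → HpaI cut → CE. Gain/loss vs DMSO, bidirectional fit.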

Experiment [6] has as its target Aryl hydrocarbon receptor (Homo sapiens) (UniProt P35869). Nature of the experiment: ATG_Ahr_CIS: Attagene CIS-FACTORIAL HepG2 Assay for human Aryl Hydrocarbon Receptor (Ahr) (AID 2282930). The following applies: HepG2 AhR cis-factorial reporter transcription; actives raise or lower the signal. The procedure, abridged: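 Values derive from bidirectional fitting against DMSO negative control. Underlying signal: cis-element reporter mRNA in transiently transfected HepG2, harvested 24 h post-dose and measured by RT-PCR plus capillary electrophoresis.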

The nature of experiment [7]: ATG_AP_1_CIS: Attagene CIS-FACTORIAL HepG2 Assay for human Activator Protein 1 (AP-1) (AID 2282931). The following applies: HepG2 Attagene cis-factorial AP-1 reporter mRNA; actives raise or lower the signal. The essentials:
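Transient MRTU transfection of HepG2 → 24 h chemical treatment → RNA isolation, RT-PCR, 6-FAM labelling, HpaI digest → capillary electrophoresis. Fit: bidirectional, DMSO negative control.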

Experiment [8] can be described thus: ATG_BRE_CIS: Attagene CIS-FACTORIAL HepG2 Assay for human Bone Morphogenetic Protein (BMP) Response Element (BRE) (AID 2282933). The following applies: HepG2 BMP response element reporter, Attagene transcription factor profiling; actives raise or lower the signal. The essentials: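 After a 24 h chemical treatment, transiently transfected HepG2 cells were lysed for RNA; reporter transcripts were quantified by fluorescent RT-PCR and capillary electrophoresis, normalised to DMSO.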

Experiment [9] addresses Retinoic acid receptor alpha (Homo sapiens) (UniProt P10276). Nature of the experiment: ATG_DR5_RAR_CIS: Attagene CIS-FACTORIAL HepG2 Assay for human Retinoic Acid Receptor Alpha (RARE), DR5 submotif (AID 2282934).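 For AC50: reporter responds to endogenous RAR alpha beta and gamma in HepG2 not RARA alone.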 As to conditions: HepG2 Attagene cis-factorial RARE DR5 reporter, mRNA; actives raise or lower the signal. The essentials:
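Endpoint fitted in both directions relative to DMSO as negative control. It reflects DR5 cis-element reporter mRNA induction in transiently transfected HepG2 cells, measured 24 h after dosing through RT-PCR and fluorescent capillary electrophoresis.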

The target in experiment [10] is Transcription factor E2F1 (Homo sapiens) (UniProt Q01094). The experiment in a line: ATG_E2F_CIS: Attagene CIS-FACTORIAL HepG2 Assay for human E2F Transcription Factor 1 (AID 2282935). The following applies: HepG2 Attagene cis-reporter, E2F reporter RNA transcripts; actives raise or lower the signal. The procedure, abridged: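 HepG2 cells transiently transfected with multiplexed cis-element reporter units, dosed for 24 h. Reporter mRNA measured by RT-PCR, 6-FAM primer-extension labeling, HpaI digestion and capillary electrophoresis; bidirectional fit versus DMSO baseline.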

Experiment [11] in a line: ATG_E_Box_CIS: Attagene CIS-FACTORIAL HepG2 Assay for human Enhancer Box (E-box) (AID 2282936). As to conditions: HepG2 E-box cis-reporter transcription, actives raise or lower the signal. The procedure, abridged:
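HepG2 cells transiently transfected with multiplexed cis-element reporter units sensing endogenous transcription factor activity; 24 h compound exposure. Reporter mRNA measured by RT-PCR, 6-FAM primer extension, HpaI digestion and capillary electrophoresis; bidirectional fit versus DMSO.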

Experiment [12] is described as follows: ATG_M_61_CIS: Attagene CIS-FACTORIAL HepG2 Assay for M61 Transcription Factor (Internal Marker) (AID 2282937). As to conditions: HepG2 Attagene CIS-FACTORIAL M61 internal marker reporter; actives raise or lower the signal. The essentials: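 Human liver HepG2, transient MRTU transfection (cis promoter elements), 24 h compound. Total RNA → oligo(dT) RT → PCR → FAM label → HpaI → CE. Internal background marker; bidirectional fitting, DMSO = baseline.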

Experiment [13] in a line: ATG_EGR_CIS: Attagene CIS-FACTORIAL HepG2 Assay for human Early Growth Response 1 (EGR1) (AID 2282938). As to conditions: HepG2 Attagene CIS-FACTORIAL EGR reporter mRNA; actives raise or lower the signal. The essentials:
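Transient transfection of human HepG2 with multiple cis-regulated reporter units, chemical exposure 24 h, total RNA isolated. Reverse transcription, PCR, fluorescent labelling and capillary electrophoresis quantify reporter transcripts; activity fitted bidirectionally against DMSO.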

Experiment [14] can be described thus: ATG_M_19_CIS: Attagene CIS-FACTORIAL HepG2 Assay for M19 Transcription Factor (Internal Marker) (AID 2282939). The following applies: HepG2 Attagene CIS-FACTORIAL M19 internal marker reporter; actives raise or lower the signal. The procedure, abridged:
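In this multiplexed cell assay, transiently transfected HepG2 reporter units report endogenous transcription-factor activity; after 24 hours of treatment, labelled reporter cDNA fragments are quantified by capillary electrophoresis and fitted bidirectionally against DMSO.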

The nature of experiment [15]: ATG_ERE_CIS: Attagene CIS-FACTORIAL HepG2 Assay for Estrogen Response Element (ERE) (AID 2282940). As to conditions: HepG2 ERE cis-reporter, Attagene RNA transcript; actives raise or lower the signal. The procedure, abridged: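 Measuring endogenous transcription factor output, the assay doses transfected HepG2 cells for 24 hours and quantifies reporter transcripts by fluorescent RT-PCR and capillary electrophoresis, with DMSO as baseline.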

A short description of experiment [16]: ATG_Ets_CIS: Attagene CIS-FACTORIAL HepG2 Assay for human Erythroblast Transformation Specific (ETS) (AID 2282941). As to conditions: HepG2 ETS cis-reporter transcription, actives raise or lower the signal. The procedure, abridged:
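After transient cis-reporter transfection, HepG2 cells receive test chemical for 24 h. Reporter mRNA levels, measured by RT-PCR and capillary electrophoresis fluorescence, are analysed bidirectionally relative to the DMSO baseline.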

The target of experiment [17] is Hepatocyte nuclear factor 3-beta (Homo sapiens) (UniProt Q9Y261). Nature of the experiment: ATG_FoxA2_CIS: Attagene CIS-FACTORIAL HepG2 Assay for human Forkhead box A2 (FOXA2) (AID 2282942). As to conditions: HepG2 cis-reporter transcription factor activity, 24 h; actives raise or lower the signal. The essentials: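 Transient MRTU transfection of HepG2 liver cells; 24 h treatment; total RNA → oligo(dT) RT → PCR → FAM primer extension → HpaI cut → CE. Bidirectional fit vs DMSO.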

Experiment [18] is described as follows: ATG_FoxO_CIS: Attagene CIS-FACTORIAL HepG2 Assay for human Forkhead box O (FoxO) (AID 2282943). The following applies: HepG2 Attagene cis-reporter, FoxO element, mRNA; actives raise or lower the signal. The essentials: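 Values reflect reporter mRNA induction or loss in HepG2 cells 24 h post-dosing, fitted bidirectionally with DMSO as negative control and baseline. Detection used RT-PCR and fluorescence capillary electrophoresis.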

Experiment [19] can be described thus: ATG_GATA_CIS: Attagene CIS-FACTORIAL HepG2 Assay for human GATA Binding Protein (AID 2282944). The following applies: HepG2 GATA cis-element reporter, Attagene multiplex mRNA; actives raise or lower the signal. The essentials:
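Measures endogenous transcription factor-driven reporter mRNA in HepG2 cells transiently carrying cis-regulated constructs. 24 h dosing; RNA via oligo(dT) reverse transcription, PCR, HpaI digestion, capillary electrophoresis; fitted relative to DMSO.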

The nature of experiment [20]: ATG_AP_2_CIS: Attagene CIS-FACTORIAL HepG2 Assay for human Activator Protein 2 (AP-2) (AID 2282932). As to conditions: HepG2 AP-2 cis-reporter, Attagene transcription factor profiling; actives raise or lower the signal. The essentials:
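HepG2 cells were transiently transfected with multiple cis-promoter reporter transcription units and dosed for 24 h. Reporter mRNA was measured by RT-PCR with capillary electrophoresis fluorescence; bidirectional fits relative to DMSO baseline.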

Sequence of Hepatocyte nuclear factor 3-beta (Homo sapiens) (Q9Y261 whole entry, looked up): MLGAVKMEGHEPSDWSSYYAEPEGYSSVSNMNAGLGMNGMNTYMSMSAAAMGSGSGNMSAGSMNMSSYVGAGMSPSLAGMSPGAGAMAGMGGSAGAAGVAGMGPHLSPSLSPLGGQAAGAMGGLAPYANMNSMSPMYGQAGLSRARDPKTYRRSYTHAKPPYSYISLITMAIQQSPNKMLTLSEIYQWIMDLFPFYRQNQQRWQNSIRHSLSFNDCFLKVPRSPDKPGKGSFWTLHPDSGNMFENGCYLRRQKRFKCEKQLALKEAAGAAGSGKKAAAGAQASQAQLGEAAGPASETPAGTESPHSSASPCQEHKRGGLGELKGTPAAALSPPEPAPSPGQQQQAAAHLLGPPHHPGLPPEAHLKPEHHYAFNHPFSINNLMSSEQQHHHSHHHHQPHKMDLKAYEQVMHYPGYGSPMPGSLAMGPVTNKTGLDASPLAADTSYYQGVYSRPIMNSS
Sequence of Retinoic acid receptor alpha (Homo sapiens) (P10276 whole entry, looked up): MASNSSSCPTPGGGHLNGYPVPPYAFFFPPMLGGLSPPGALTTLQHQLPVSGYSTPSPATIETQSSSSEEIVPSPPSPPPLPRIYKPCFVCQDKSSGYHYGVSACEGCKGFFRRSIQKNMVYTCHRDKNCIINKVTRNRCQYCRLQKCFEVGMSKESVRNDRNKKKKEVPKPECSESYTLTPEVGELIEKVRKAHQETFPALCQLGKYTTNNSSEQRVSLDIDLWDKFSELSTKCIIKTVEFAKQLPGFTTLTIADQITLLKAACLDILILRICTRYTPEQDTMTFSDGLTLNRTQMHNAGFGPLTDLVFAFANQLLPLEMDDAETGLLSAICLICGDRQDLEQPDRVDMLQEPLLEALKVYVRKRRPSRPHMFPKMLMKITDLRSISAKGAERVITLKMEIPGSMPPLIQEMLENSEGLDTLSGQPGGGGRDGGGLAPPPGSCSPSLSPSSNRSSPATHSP
Sequence of CCAAT/enhancer-binding protein beta (Homo sapiens) (P17676 whole entry, looked up): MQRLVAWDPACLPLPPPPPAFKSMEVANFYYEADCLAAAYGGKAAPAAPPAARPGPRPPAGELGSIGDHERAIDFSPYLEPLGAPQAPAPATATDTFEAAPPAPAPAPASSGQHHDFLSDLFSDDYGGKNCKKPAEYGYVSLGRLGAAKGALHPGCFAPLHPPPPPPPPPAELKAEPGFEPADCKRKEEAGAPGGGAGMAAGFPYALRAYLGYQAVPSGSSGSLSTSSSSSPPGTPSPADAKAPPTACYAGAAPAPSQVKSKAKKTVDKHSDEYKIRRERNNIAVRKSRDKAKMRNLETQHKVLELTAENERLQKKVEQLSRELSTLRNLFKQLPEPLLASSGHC
Sequence of Aryl hydrocarbon receptor (Homo sapiens) (P35869 whole entry, looked up): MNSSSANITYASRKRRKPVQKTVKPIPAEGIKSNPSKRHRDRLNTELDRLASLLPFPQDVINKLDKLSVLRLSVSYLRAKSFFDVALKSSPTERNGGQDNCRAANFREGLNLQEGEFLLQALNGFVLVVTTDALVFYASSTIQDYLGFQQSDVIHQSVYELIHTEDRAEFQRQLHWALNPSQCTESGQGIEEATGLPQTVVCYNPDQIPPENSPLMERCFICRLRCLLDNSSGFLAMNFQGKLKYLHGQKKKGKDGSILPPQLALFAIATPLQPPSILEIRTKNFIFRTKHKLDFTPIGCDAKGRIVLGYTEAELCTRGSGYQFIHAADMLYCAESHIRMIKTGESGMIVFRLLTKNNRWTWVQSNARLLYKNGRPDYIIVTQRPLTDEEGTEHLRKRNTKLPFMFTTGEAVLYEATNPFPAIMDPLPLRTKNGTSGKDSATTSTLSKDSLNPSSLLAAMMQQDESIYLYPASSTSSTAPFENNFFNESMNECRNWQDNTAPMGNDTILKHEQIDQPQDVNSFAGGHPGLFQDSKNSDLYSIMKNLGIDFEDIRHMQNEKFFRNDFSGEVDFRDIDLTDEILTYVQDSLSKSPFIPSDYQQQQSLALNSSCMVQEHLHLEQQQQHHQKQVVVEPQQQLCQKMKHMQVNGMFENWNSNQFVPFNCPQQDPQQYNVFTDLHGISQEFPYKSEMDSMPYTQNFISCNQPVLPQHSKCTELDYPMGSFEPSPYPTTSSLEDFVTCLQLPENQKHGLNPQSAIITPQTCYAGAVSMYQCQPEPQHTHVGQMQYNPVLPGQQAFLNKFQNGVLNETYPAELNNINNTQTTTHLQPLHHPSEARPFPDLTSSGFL
Sequence of Transcription factor E2F1 (Homo sapiens) (Q01094 whole entry, looked up): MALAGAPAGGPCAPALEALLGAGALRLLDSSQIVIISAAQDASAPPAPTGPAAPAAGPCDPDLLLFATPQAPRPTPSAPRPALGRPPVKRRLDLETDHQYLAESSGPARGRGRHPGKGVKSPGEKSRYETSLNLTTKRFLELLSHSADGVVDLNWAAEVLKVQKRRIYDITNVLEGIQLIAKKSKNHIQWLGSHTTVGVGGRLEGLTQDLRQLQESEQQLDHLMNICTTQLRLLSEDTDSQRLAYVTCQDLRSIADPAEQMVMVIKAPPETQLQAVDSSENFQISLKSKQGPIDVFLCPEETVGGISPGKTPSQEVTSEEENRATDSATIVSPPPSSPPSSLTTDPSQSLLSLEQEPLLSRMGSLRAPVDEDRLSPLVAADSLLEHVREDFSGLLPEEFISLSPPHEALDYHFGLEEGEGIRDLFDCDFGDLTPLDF

Usually AC50 stands for the midpoint of the concentration-response curve, whichever way the signal moves. Regarding `OCCC(F)(F)C(F)(F)C(F)(F)C(F)(F)C(F)(F)C(F)(F)F`, the result in experiment [1], in experiment [2], in [3], in experiment [4], in experiment [5] and in experiment [6] was inactive. The call in experiment [7], in [8], in [9], in experiment [10], in [11] and in [12] was inactive. The result in [13], in [14], in experiment [16], in [17], in experiment [18] and in experiment [19] was inactive. Further, the AC50 was 154 µM (active) in experiment [2]; 146 µM (active) in experiment [3]; 145 µM (active) in experiment [4]; 182 µM (active) in [5]; 77.3 µM (active) in [7]; 136 µM (active) in experiment [10]. In addition, the AC50 in experiment [15] is 33.9 µM (active) and 9.4 µM (active); in experiment [19], 125 µM (active).

For `CCCCOCCO`, the outcome in experiment [1], in [2], in [3], in [4], in experiment [5] and in experiment [6] was inactive. For the same compound, the compound was called inactive in experiment [7], in [20], in experiment [8], in experiment [9], in [10] and in experiment [11]. The compound was called inactive in [12], in experiment [13], in experiment [14], in experiment [16], in experiment [17] and in experiment [18]. Also, the compound was called inactive in experiment [19]. In [15], the AC50 is 134 µM (active).

Take `CC(C)(C)c1cccc(C(C)(C)C)c1O`: the compound was called inactive in experiment [1], in experiment [3], in experiment [5], in experiment [6], in [20] and in [8]. Besides, the outcome in experiment [11], in experiment [12], in [13], in experiment [14], in experiment [15] and in [17] was inactive. For the same compound, the outcome in experiment [18] and in [19] was inactive. The concentration at half-maximal activity (AC50) in experiment [2] was 146 µM (active); in [4], 100 µM (active); in [7] it was 128 µM (active); in [9], 100 µM (active); in experiment [10] it was 188 µM (active).

The record behind these values is PubChem BioAssay (EPA / NIEHS).
